From PubChem BioAssay (NCI)
Compounds without any hit were thinned out: in the full panel of roughly 83,000, 20% have a hit.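 Assay: single dose, 48 h. Readout: percent growth (0 = no net growth; negative = cell death). Active: <10.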 Unmarked numbers belong to inactive results. The source made the active and inactive calls.

Assays:
Assay in all cases: NCI-60 one-dose screen, 48 h (100 = growth as untreated, 0 = no growth, -100 = all killed)
Conditions in all cases: 10 µM unless noted
[1] = test system: RPMI-8226 leukemia
[2] = test system: OVCAR-8 ovarian
[3] = test system: OVCAR-5 ovarian
[4] = test system: OVCAR-4 ovarian
[5] = test system: SK-OV-3 ovarian
[6] = test system: IGROV1 ovarian
[7] = test system: OVCAR-3 ovarian
[8] = test system: HS 578T breast
[9] = test system: NCI/ADR-RES ovarian
[10] = test system: T-47D breast
[11] = test system: BT-549 breast
[12] = test system: MDA-MB-435 melanoma
[13] = test system: SW-620 colon
[14] = test system: MCF7 breast
[15] = test system: HCT-116 colon
[16] = test system: HCC-2998 colon
[17] = test system: KM12 colon

SMILES	growth [1]	growth [2]	growth [3]	growth [4]	growth [5]	growth [6]	growth [7]	growth [8]	growth [9]	growth [10]	growth [11]	growth [12]	growth [13]	growth [14]	growth [15]	growth [16]	growth [17]
COc1ccc(-c2cnnc3c(-c4cccc(C(F)(F)F)c4)cnn23)cc1	45.8%	19.6%	81%	35.7%	15.1%	64.1%	26.4%	20.1%	60.5%	48.9%	-34.9% (active)	47.2%	79.3%	73.9%	2.24% (active)	81.5%	82.6%
Cc1[nH]n(-c2cccc(Cl)c2)c(=O)c1/C=C1\C=Nc2ccc(Br)cc21	14.1%	9.67% (active)	30.5%	–	-25% (active)	19.3%	-47.2% (active)	0.668% (active)	16.3%	-47.4% (active)	41.5%	43.9%	17.2%	33.9%	-76% (active)	63.5%	47.2%
COc1ccc(C2CC(n3nnnc3-c3ccccc3)=NN2)cc1 (stereo not drawn)	62.5%	61.6%	66.4%	–	–	64.8%	75.1%	99%	49.9%	–	81.4%	50.1%	50.6%	62%	50.7%	72.3%	49.3%
CC1=CC2(C)/C=C(C)/C=C\CC(O)/C=C3/C=CC(=C4C(=O)OC2(CC1C)C4=O)OC3 (stereo not drawn)	-23.8% (active)	0.804% (active)	-57.9% (active)	-40.6% (active)	94.6%	-49.1% (active)	-100% (active)	-34% (active)	-61.8% (active)	-33.9% (active)	-17.1% (active)	-50.1% (active)	-88.5% (active)	-21.9% (active)	-100% (active)	–	10.2%
CNC(=O)Nc1ccc(-c2nc(N3CCOCC3)nc3c2cnn3C2CCOCC2)cc1	8.13% (active)	0.163% (active)	1.59% (active)	–	–	-27.6% (active)	1.45% (active)	-24.9% (active)	4.44% (active)	-15.6% (active)	-15.4% (active)	-26.6% (active)	12%	1.06% (active)	12.7%	13.5%	–
BrC(Br)(Br)c1cnc2ccccc2n1	41.8%	45.4%	60.3%	–	69.4%	51.9%	-27.5% (active)	66.7%	44.3%	-49.3% (active)	74.4%	36.5%	-65% (active)	25.8%	-40.3% (active)	43.8%	42.7%
COc1ccc(CNC(=O)COc2ccc(/C=N/Nc3nc4ccccc4s3)cc2)cc1	27.3%	22.3%	66.9%	-37.5% (active)	–	28.8%	25.3%	13.3%	23.3%	14.7%	12.9%	7.82% (active)	38.6%	42.1%	10.6%	53.5%	1.51% (active)
Cc1c(C2=CCCCC2)c2ccccn2c1C(=O)c1cccc(S(=O)(=O)N2CCOCC2)c1	46.9%	94.9%	106%	52.2%	92.6%	75.7%	73%	75.8%	60.5%	–	54.8%	62.5%	98.2%	93.4%	43%	82.2%	72.3%
COc1cc(CCNc2nc3cc(N)cc(N)c3nc2-c2ccccc2)cc(OC)c1	-39.6% (active)	-22.2% (active)	13.4%	-94.9% (active)	82.3%	27.8%	-66.2% (active)	-70.5% (active)	39.1%	-31% (active)	19.1%	-56.8% (active)	-56.7% (active)	-79.9% (active)	-35.9% (active)	-5.77% (active)	4.39% (active)
C(=N\Nc1ncc(-c2cc3cc4c(cc3o2)OCO4)s1)/c1c[nH]c2ccccc12	-22.4% (active)	-12.1% (active)	9.56% (active)	-12.9% (active)	–	-43.8% (active)	-44.4% (active)	-6.98% (active)	10.7%	–	-56.9% (active)	-31.6% (active)	-33.9% (active)	-0.831% (active)	-1.24% (active)	-3.45% (active)	-29.8% (active)
O=S(=O)(c1ccc(N/N=C\c2ccccc2)cc1)c1ccc(N/N=C/c2ccccc2)cc1	85.6%	30.3%	84.7%	–	74%	72.1%	72.2%	–	53.1%	56%	105%	68.8%	74%	62.9%	52.6%	66.4%	66.9%
Cc1ccc(S(=O)(=O)Nc2ccc(Cl)cc2)cc1	101%	102%	97.3%	–	112%	98.9%	115%	100%	91.9%	106%	106%	101%	105%	93.7%	97.4%	104%	105%
COc1cc2nnn3c4ncccc4c(N=O)c3c2cc1OC	-11.8% (active)	14.3%	102%	50.3%	104%	–	120%	116%	44.6%	51.8%	–	90.5%	46.3%	21.4%	28.9%	106%	87%
CSc1nnc2c(=O)n(C)c(=O)n(C)c2n1	75.8%	106%	100%	105%	103%	101%	144%	86.6%	101%	–	96.4%	95.2%	96.1%	97.8%	106%	105%	–
